{"source": "PubChem BioAssay AID493014", "about": "(National Center for Advancing Translational Sciences (NCATS), 2011)", "note": "In all, about 340,000 compounds went through this assay and about 170 (0.05%) were called active. Roughly 26% stayed inconclusive and do not appear here. Calls come from the whole dose curve; as a rule, active = well fitted inhibition curve with a large enough effect in the signal ratio, with a control signal flat (not every such curve was filed as active); inconclusive = small, poorly fitted or top-dose-only effect, or effect the other way, or a change in a side signal; inactive = flat fitted curve, though single readings scatter; the % refers to the signal ratio. The list comes from a sample in which actives are over-represented; it also holds similar structures and randomly drawn compounds. Entries that show only a call come without a potency. Potency is the fitted concentration of half-maximal effect.", "data": [{"assay": "qHTS Assay to Find Inhibitors of Chronic Active B-Cell Receptor Signaling", "details": "ABC-DLBCL IkBa-CBG/CBR reporter, luminescence ratio, 4 h; series mostly up to 46.1 µM", "text": "NIH Molecular Libraries Probe Production Network [MLPCN] NIH Chemical Genomics Center [NCGC] MLPCN Grant: 1 R03 DA031086-01A1 PI Name: Dr. R. Eric Davis NCGC Assay Overview: Diffuse large B-cell lymphoma (DLBCL) is the most common category of non-Hodgkin lymphoma, with ~20,000 new cases per year in the United States. DLBCL should be regarded as a collection of different neoplasms. Microarray gene expression analysis has defined two principal types of DLBCL, named for their similarity to normal B cell stages or activation states: a germinal center B-cell (GCB) type, and an activated B-cell (ABC) type. In ABC-DLBCL, a constitutive high-level activity of the NF-kappaB family of transcription factors has been observed (1) and NF-kappaB target genes are more highly expressed in ABC primary tumors than in GCB tumors. Functional studies have shown a constitutive high-level activity of the IkappaB (inhibitor of kappa-B) kinase (IKK) complex. […] Further analysis of DLBCL primary tumors for NF-kappaB target gene expression imply that although CARD11 is required for constitutive IKK activity in all ABC-DLBCL lines, mutations in CARD11 may be the root cause of IKK activation only in lines or tumors with such mutations. In other words, CARD11 mutations may explain NF-kappaB activation in only 10% of ABC-DLBCL cases. […] This process has been termed 'chronic active BCR signaling' (CABS). The goal of this screen is to find small-molecule inhibitors of the CABS pathway found in ABC-DLBCL lines using a cell-based assay that measures IkappaBalpa stability, which has already been extensively validated in the OCI-Ly3 line (PubChem AID:445; REF: 4). […] The assay uses green (CBG68) and red (CBR) emitting beetle luciferases [Chroma-GloTM developed by Promega Corp.] where the green luciferase is fused to IkappaBalpha and the red luciferase is present in its native state. Both luciferase genes are stably present in the TMD8 human ABC DLBCL cell line, but their expression is under the control of tetracycline-inducible promoters. Following the addition of doxycycline to induce expression of the luciferases, the green luminescence in control cultures rises only slowly because the CBG fusion partner IkappaBalpha is targeted by IKK activity for rapid degradation. In contrast, green luminescence rises rapidly in the presence of proteasome inhibitors or IKK inhibitors. The rise in red luminescence of CBR is not affected by proteasome or IKK inhibitors, and serves as normalization for cell number and nonspecific effects. Compounds were screened as a concentration-titration series that ranged from 46 uM to 3 nM.\nNCGC Assay Protocol Summary: Cells were seeded in 1536-well plates at 5000 cells/4uL in IMDM medium containing 0.5% FBS, w/o phenol red, 1% penicillin/streptomycin. Then, 23 nL of compounds or DMSO were delivered to each well using a pin tool. One uL 20ng/ml doxycycline was then dispensed into white solid 1536-well plates and the plates were incubated at 37C/5% C02 in a cell incubator for 4 hrs. Then 4 uL luminescent substrate mix (in-house prepared: 150 mM Tris-Cl, pH 7.6, 3 mM MgCl2, 1% Triton X-100, 5 mM DTT, 0.2 mM CoA, 0.15 mM ATP, 5 mM D-luciferin, final concentrations) was added to each well. The plate was incubated at r.t. for 10-15 min. The plates were measured on a ViewLux plate reader for green luminescence (540/20 nm filter) and red luminescence (618/8 nm filter). The green and red luminescent signals were corrected for red and green luminescence filter overlap using previously determined filter calibration constants (determined using the procedure outlined in the Promega Technical Manual; REF 4). The %Activity was determined from the ratio of corrected green/red luminescent values. MG132 were used as control. […] Red luminescent %Activity was normalized to the difference between red luminesence in basal cells (0%Activity) and zero luminescence (-100% Activity). […]", "values": [{"smiles": "Cc1ccc(S(=O)(=O)N(C)C)cc1NC(=O)CN1c2cccc3cccc(c23)S1(=O)=O", "Potency": "inactive"}, {"smiles": "CCCCN(CC(=O)Nc1cccc(S(=O)(=O)N2CCCC2)c1)Cc1nc2ccccc2c(=O)[nH]1", "Potency": "inactive"}, {"smiles": "COc1ccc(S(=O)(=O)N2CCCCC2)cc1NC(=O)c1cc([N+](=O)[O-])ccc1N1CCOCC1", "Potency": "inactive"}, {"smiles": "CCN(C[C@H]1N[C@@](Cc2ccccc2)(C(=O)OC)[C@H]2C(=O)N(Cc3ccccc3)C(=O)[C@@H]12)C(=O)c1ccc(C)cc1", "Potency": "inactive"}, {"smiles": "COc1cccc(-c2sc3ccc(OC)cc3c2-c2ccc(OCCN3CCCCC3)cc2)c1", "Potency": "18.4 µM (active)"}, {"smiles": "CCC1=Nc2cc(C(=O)NCCCN3CCOCC3)ccc2Sc2ccc(Br)cc21", "Potency": "inactive"}, {"smiles": "COc1ccc(Cl)cc1NC(=O)CN(C)C(=O)c1cc2ccccc2cc1OC", "Potency": "inactive"}, {"smiles": "O=C(NC1CCCCCC1)C1CCN(C(=O)c2ccc(Cl)cc2)CC1", "Potency": "inactive"}, {"smiles": "C=C(C)CNc1cc(S(=O)(=O)N2CCOCC2)ccc1Oc1ccccc1", "Potency": "inactive"}, {"smiles": "CSCCC1NC(=O)N(CC(=O)Nc2cccc(S(=O)(=O)N3CCCCCC3)c2)C1=O", "note": "(configuration not stated)", "Potency": "inactive"}, {"smiles": "CNS(=O)(=O)c1cccc(C(=O)OCCCC(=O)c2ccccc2)c1", "Potency": "inactive"}, {"smiles": "C=CC[C@H](CC(=O)NCCO)C(=O)N[C@@H](COC(=O)[C@@H](CC=C)Cc1ccc(F)cc1)Cc1c[nH]c2ccccc12", "Potency": "inactive"}, {"smiles": "COc1ccc(N2CCN(C(=O)COC(=O)c3cccc(S(=O)(=O)Nc4ccccc4OC)c3)CC2)cc1", "Potency": "inactive"}, {"smiles": "COc1ccc(CCN(C)C(=O)C23CC4CC(CC(Cl)(C4)C2)C3)cc1OC", "Potency": "inactive"}, {"smiles": "COc1cc(OC)cc(-c2c(-c3ccc(F)cc3)c3cc(-c4ccc5cc[nH]c5c4)ccc3n2C)c1", "Potency": "inactive"}, {"smiles": "CCN(CC)S(=O)(=O)c1ccc(CNC(=O)CN2C(=O)NC3(CCc4ccccc43)C2=O)cc1", "note": "(configuration not stated)", "Potency": "inactive"}, {"smiles": "CC(=O)c1ccc(OCCCC(=O)Nc2ccc(C)c(S(=O)(=O)N3CCOCC3)c2)cc1", "Potency": "inactive"}, {"smiles": "CCN(CC)S(=O)(=O)c1ccc(N2CCN(C)CC2)c(NC(=O)Nc2ccccc2F)c1", "Potency": "inactive"}, {"smiles": "O=S(=O)(NCCCCCCNS(=O)(=O)c1c(F)cccc1F)c1ccc2c(c1)OCCO2", "Potency": "inactive"}, {"smiles": "CC(C)(C)OC(=O)C[C@@H]1C/C=C\\C[C@@H](CC(=O)NCCO)C(=O)N[C@H](Cc2c[nH]c3ccccc23)COC1=O", "Potency": "inactive"}, {"smiles": "CCN(CC)S(=O)(=O)c1ccc(N2CCOCC2)c(NC(=O)C(C)Oc2ccc(F)cc2)c1", "note": "(configuration not stated)", "Potency": "inactive"}, {"smiles": "CC(C)(C)OC(=O)Nc1ccc([C@@H](NC(=O)OC(C)(C)C)C(=O)OC(C)(C)C)cc1", "Potency": "inactive"}, {"smiles": "CN=C(Nc1cccc(S(=O)(=O)N2CCOCC2)c1)c1ccccc1", "Potency": "inactive"}, {"smiles": "CC1CCC(CN2CCN=C2N(C)C)CC1", "note": "(configuration not stated)", "Potency": "inactive"}, {"smiles": "COc1cccc(C2=CC(=O)C[C@H](c3ccc(OC)c(OC)c3)C2)c1", "Potency": "inactive"}, {"smiles": "O=C1OC[C@@H]2CCCN2C(=O)[C@H](CC(=O)N(CCO)Cc2ccccc2)C/C=C\\CC[C@@H]1Cc1ccc(F)cc1", "Potency": "inactive"}, {"smiles": "COc1ccccc1-c1sc2ccccc2c1C#CC1(O)CCCCC1", "Potency": "inactive"}, {"smiles": "CN(C(=O)c1cccc(NC(=O)C2CCN(C(=O)OC(C)(C)C)CC2)c1)C1CCC1", "Potency": "inactive"}, {"smiles": "COc1ccc(S(=O)(=O)N2CCCCCC2)cc1NC(=O)Cc1ccc(OC)c(OC)c1", "Potency": "inactive"}, {"smiles": "O=C(Nc1cc(S(=O)(=O)Nc2ccc(Cl)cc2)ccc1O)c1ccc(F)cc1F", "Potency": "inactive"}, {"smiles": "Fc1ccccc1-c1cc2cc3c(cc2cn1)OCO3", "Potency": "inactive"}, {"smiles": "COc1ccc(-c2csc3ncnc(N4CCN(S(=O)(=O)c5cccc(F)c5)CC4)c23)cc1", "Potency": "inactive"}, {"smiles": "CCC(CC)COC(=O)C1=C(C)NC(=O)NC1c1ccc([N+](=O)[O-])cc1", "note": "(configuration not stated)", "Potency": "inactive"}, {"smiles": "COc1ccc(CNC(=O)/C(C#N)=C/c2cccc(OC)c2OC)cc1", "Potency": "11.2 µM (active)"}, {"smiles": "C#CCOCCOCCOCCNc1nc(N2CCN(C(=O)[C@H](CO)n3cc([C@@H](N)C(C)C)nn3)CC2)nc(N2CCN(C(=O)[C@H](CCC(=O)O)n3cc([C@@H](N)[C@H](C)CC)nn3)CC2)n1", "Potency": "inactive"}, {"smiles": "COC(=O)[C@H](Cc1ccccc1)NC(=O)Nc1ccc(OC)cc1", "Potency": "inactive"}, {"smiles": "Cc1nn(Cc2ccccc2)c(C)c1C(=O)N1CCN(CC(=O)Nc2ccccc2Cl)CC1", "Potency": "inactive"}, {"smiles": "COC(=O)[C@]1(Cc2ccccc2)N[C@H](CN(C)S(=O)(=O)c2ccc(OC(F)(F)F)cc2)[C@@H]2C(=O)N(C)C(=O)[C@@H]21", "Potency": "inactive"}, {"smiles": "COc1cc(OC)cc(C(=O)N[C@H](C(=O)NNC(=O)c2ccc(Br)cc2)C(C)C)c1", "Potency": "inactive"}, {"smiles": "CC1Sc2ccc(C(=O)NCc3ccccc3Cl)cc2NC1=O", "note": "(configuration not stated)", "Potency": "inactive"}, {"smiles": "CCOC(=O)C1CCN(C(=O)CN2C(=O)NC(C)(c3ccc4cc(OC)ccc4c3)C2=O)CC1", "note": "(configuration not stated)", "Potency": "inactive"}, {"smiles": "O=C1COc2ccc(C(=O)CSc3ccc(Br)cc3)cc2N1", "Potency": "inactive"}, {"smiles": "CSCCC(NC(=O)c1ccccc1)C(=O)N1CCN(Cc2ccc(Cl)cc2)CC1", "note": "(configuration not stated)", "Potency": "inactive"}, {"smiles": "COc1ccc(-c2c(-c3cc(OC)cc(OC)c3)n(C)c3ccc(-c4ccn[nH]4)cc23)cc1", "Potency": "inactive"}, {"smiles": "COc1ccc(-c2c(C#Cc3ccsc3)c3cc(-c4ccc(CN5CCOCC5)cc4)ccc3n2C)cc1", "Potency": "inactive"}, {"smiles": "Cc1ccc(CC(=O)Nc2ccc(S(=O)(=O)N3CCOCC3)cc2)cc1C", "Potency": "inactive"}, {"smiles": "COc1cccc(N2CCN(CC(=O)Nc3ccnn3C3CCCC3)CC2)c1", "Potency": "inactive"}, {"smiles": "Cc1cc(Cl)c2oc(C(=O)N(C)C(C)c3ccccn3)c(C)c2c1", "note": "(configuration not stated)", "Potency": "inactive"}, {"smiles": "Cc1ccc(NS(=O)(=O)c2ccc(C(C)C)cc2)cc1S(=O)(=O)N1CCOCC1", "Potency": "inactive"}, {"smiles": "COc1cccc(NC(=O)COC(=O)c2ccc3ccccc3n2)c1", "Potency": "inactive"}, {"smiles": "Cc1ccc(N2CC(C(=O)N3CCC4(CC3)CC(=O)c3ccccc3O4)CC2=O)cc1C", "note": "(configuration not stated)", "Potency": "inactive"}, {"smiles": "Nc1ccc(Nc2cc(O)c3ncccc3c2)cc1", "Potency": "inactive"}, {"smiles": "CC(C)(C)OC(=O)C[C@@H]1C/C=C\\C[C@H](CC(=O)N[C@@H](CO)Cc2ccccc2)C(=O)N[C@H](Cc2ccccc2)COC1=O", "Potency": "inactive"}, {"smiles": "Nc1cc(N)nc(SCC(=O)Nc2cccc(S(=O)(=O)N3CCCCC3)c2)n1", "Potency": "inactive"}, {"smiles": "CCCCCCSc1ccc([C@@H]2[C@@H]3C(=O)N(CC)C(=O)[C@@H]3[C@]3(C(=O)OC)CCCCN23)cc1OC", "Potency": "inactive"}, {"smiles": "COc1cc2c(cc1OC)C(c1ccc(C)o1)CC(=O)N2", "note": "(configuration not stated)", "Potency": "inactive"}, {"smiles": "CCOC(=O)[C@@H]1[C@H]2COc3ccc(Br)cc3[C@H]2N2C(=O)N(c3ccc(C)cc3)C(=O)[C@@]12C", "Potency": "inactive"}]}]}
